Holding throughout (design): scale not given: direction of the effect not stated beside the values
Experiment [1] concerns the target Protein translocase subunit SecA (Escherichia coli (strain K12)) (UniProt P10408). The experiment can be described thus: Assay to Identify E. coli SecA ATPase Inhibitors. The format is functional. To be noted: 30 µM.
Experiment [2] deals with T1, Ubiquitin-activating enzyme e1, putative (Leishmania donovani (strain BPK282A1)) (UniProt E9BSI1).
T1 sequence (whole entry): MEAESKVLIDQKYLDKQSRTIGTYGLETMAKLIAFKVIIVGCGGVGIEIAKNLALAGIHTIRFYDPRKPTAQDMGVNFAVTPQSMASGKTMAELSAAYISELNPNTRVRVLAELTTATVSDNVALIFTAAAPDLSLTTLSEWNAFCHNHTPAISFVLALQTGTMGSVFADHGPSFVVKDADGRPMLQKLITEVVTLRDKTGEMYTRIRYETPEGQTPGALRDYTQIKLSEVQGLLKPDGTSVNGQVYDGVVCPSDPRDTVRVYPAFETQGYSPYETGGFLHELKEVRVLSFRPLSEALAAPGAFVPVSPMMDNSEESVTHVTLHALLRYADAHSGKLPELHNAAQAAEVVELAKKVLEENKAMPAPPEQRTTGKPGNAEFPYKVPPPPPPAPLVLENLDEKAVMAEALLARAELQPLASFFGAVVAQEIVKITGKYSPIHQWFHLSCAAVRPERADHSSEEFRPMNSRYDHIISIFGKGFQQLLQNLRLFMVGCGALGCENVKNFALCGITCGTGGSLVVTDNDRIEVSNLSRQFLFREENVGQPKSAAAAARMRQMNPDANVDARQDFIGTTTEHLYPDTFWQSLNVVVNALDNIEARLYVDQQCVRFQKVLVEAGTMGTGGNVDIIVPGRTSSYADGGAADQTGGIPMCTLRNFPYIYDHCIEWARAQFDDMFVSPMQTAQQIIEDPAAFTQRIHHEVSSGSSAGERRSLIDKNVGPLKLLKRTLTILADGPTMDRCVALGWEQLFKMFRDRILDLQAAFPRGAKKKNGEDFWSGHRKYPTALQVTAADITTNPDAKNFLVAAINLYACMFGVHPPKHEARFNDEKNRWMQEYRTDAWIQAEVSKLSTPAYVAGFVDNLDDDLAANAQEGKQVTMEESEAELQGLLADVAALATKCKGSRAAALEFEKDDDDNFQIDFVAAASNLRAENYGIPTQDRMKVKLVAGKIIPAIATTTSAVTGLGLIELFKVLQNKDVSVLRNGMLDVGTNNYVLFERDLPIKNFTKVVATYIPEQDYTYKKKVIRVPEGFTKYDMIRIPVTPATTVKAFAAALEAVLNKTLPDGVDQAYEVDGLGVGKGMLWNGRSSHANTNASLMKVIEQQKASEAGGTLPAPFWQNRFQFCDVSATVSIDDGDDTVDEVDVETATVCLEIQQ
Put plainly: Leishmania donovani Ubiquitin Activating Enzyme (LdE1). The format is functional. To be noted: 30 µM.

Experiment [3] deals with Sialic acid-binding Ig-like lectin 9 (Homo sapiens) (UniProt Q9Y336). The experiment can be described thus: Hs-Siglec9 ALPHAscreen SOP 20170721. To be noted: 10 µM. (In Alpha technology, singlet oxygen from a donor bead excites a nearby acceptor bead.)
The next experiment concerns Trypanosoma cruzi. The experiment can be described thus: Trypanosoma cruzi phosphomannomutase and mannose-1-phosphate guanylyltransferase assay. The format is functional. To be noted: 10 µM.
The target in experiment [4] is T2, Arginase-2, mitochondrial (Homo sapiens) (UniProt P78540).
T2 sequence (whole entry): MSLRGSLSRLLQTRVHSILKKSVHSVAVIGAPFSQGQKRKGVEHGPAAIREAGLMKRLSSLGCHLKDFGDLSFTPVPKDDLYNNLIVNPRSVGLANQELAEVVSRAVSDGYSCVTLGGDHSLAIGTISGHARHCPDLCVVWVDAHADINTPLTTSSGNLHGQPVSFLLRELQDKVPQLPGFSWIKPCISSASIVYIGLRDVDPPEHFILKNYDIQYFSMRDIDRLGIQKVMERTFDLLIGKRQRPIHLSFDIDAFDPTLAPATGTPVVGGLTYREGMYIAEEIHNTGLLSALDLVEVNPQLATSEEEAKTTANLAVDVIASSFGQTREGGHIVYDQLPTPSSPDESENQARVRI
Put plainly: in vitro enzyme assay to detect the production of urea directly proportional to the activity of Arginase II. Also: in the data most compounds retested in dose-response had high values. The format is functional. Particulars: 33.3 µM.

Experiment [5] has as its target T3, Proteasome subunit beta (Trypanosoma cruzi) (UniProt O96673).
T3 sequence (whole entry): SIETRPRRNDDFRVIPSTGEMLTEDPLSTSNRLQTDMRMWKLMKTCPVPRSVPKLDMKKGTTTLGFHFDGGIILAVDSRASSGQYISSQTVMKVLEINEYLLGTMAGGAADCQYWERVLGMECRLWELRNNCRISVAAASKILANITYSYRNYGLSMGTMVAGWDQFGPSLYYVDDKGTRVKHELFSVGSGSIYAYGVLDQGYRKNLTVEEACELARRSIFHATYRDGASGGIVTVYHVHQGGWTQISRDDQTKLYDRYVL
Put plainly: Trypanosoma cruzi proteasome chymotrypsin-like activity (TcProtChymo) assay. Also: in the data most compounds retested in dose-response had high values. The format is functional. Particulars: 9.37 µM.

The next experiment is filed under the species Homo sapiens. Put plainly: To identify inhibition of the IFN signalling (Jak-Stat) pathway via expression of an eGFP reporter gene under the control of an IFN-stimulated response element (ISRE) containing MxA promoter. The experiment is classed as functional. To be noted: 30 µM.
Experiment [6] addresses T4, Tyrosyl-tRNA synthetase, putative (Trypanosoma cruzi (strain CL Brener)) (UniProt Q4DSP6).
T4 sequence (whole entry): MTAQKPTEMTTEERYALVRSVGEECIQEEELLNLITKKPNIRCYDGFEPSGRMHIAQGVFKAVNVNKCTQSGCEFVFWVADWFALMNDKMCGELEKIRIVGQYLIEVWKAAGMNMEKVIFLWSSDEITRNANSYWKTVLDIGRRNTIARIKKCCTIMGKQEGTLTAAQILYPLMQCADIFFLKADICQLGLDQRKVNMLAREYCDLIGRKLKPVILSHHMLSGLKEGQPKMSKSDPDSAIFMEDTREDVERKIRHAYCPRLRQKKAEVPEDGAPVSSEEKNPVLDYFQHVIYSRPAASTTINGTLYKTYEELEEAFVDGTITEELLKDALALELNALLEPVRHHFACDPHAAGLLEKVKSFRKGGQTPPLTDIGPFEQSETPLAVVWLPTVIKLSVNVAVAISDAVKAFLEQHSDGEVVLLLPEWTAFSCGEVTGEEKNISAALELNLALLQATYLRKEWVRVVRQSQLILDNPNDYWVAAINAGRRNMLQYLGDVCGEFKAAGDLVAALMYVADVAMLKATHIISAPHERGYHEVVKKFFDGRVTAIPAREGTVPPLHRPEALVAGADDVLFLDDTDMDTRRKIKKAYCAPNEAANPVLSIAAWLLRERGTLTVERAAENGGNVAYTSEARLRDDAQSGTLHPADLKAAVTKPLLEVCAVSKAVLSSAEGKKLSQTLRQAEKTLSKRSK
Put plainly: Trypanosoma cruzi tyrosyl tRNA synthetase (TcYRS) _High Tyrosine SOP. Also: in the data most compounds retested in dose-response had high values. The experiment is classed as functional. To be noted: 30 µM.

Experiment [7] addresses T4, Tyrosyl-tRNA synthetase, putative (Trypanosoma cruzi (strain CL Brener)). The experiment can be described thus: Trypanosoma cruzi tyrosyl tRNA synthetase (TcYRS) SOP. The format is functional. To be noted: 30 µM.
Experiment [8] concerns the target Chromo domain-containing protein 1 (Saccharomyces cerevisiae (strain ATCC 204508 / S288c) (Baker's yeast)) (UniProt P32657). The experiment can be described thus: ScCHD-1 Enzyme Inhibition Assay. Also: in the data most compounds retested in dose-response had high values. The format is functional. To be noted: 30 µM.

For some assays here: Potency and affinity values are given separately.

Sequence of Protein translocase subunit SecA (Escherichia coli (strain K12)) (P10408 whole entry): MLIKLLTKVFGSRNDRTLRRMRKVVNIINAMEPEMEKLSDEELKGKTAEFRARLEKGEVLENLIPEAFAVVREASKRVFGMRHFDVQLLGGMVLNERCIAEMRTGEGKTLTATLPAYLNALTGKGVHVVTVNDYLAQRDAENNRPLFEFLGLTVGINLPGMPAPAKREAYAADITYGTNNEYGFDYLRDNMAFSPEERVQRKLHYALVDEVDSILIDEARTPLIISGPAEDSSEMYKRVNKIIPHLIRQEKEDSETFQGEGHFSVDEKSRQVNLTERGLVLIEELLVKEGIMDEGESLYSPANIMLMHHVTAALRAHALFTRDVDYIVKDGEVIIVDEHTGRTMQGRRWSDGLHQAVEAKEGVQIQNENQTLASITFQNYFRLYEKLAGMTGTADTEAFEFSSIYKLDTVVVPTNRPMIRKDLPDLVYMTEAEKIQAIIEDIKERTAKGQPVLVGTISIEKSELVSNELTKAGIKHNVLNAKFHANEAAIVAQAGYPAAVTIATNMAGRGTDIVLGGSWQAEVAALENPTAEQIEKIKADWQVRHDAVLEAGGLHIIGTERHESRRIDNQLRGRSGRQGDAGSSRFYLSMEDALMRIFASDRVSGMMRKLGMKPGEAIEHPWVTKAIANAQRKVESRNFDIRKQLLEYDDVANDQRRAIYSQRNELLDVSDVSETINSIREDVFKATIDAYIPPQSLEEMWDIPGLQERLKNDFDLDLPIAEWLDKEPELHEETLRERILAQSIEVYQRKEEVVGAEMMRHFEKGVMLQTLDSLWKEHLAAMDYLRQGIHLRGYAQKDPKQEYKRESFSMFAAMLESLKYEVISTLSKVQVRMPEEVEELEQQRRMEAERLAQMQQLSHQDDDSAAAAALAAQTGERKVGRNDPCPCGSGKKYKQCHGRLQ
Sequence of Chromo domain-containing protein 1 (Saccharomyces cerevisiae (strain ATCC 204508 / S288c) (Baker's yeast)) (P32657 whole entry, the tested form may be a part): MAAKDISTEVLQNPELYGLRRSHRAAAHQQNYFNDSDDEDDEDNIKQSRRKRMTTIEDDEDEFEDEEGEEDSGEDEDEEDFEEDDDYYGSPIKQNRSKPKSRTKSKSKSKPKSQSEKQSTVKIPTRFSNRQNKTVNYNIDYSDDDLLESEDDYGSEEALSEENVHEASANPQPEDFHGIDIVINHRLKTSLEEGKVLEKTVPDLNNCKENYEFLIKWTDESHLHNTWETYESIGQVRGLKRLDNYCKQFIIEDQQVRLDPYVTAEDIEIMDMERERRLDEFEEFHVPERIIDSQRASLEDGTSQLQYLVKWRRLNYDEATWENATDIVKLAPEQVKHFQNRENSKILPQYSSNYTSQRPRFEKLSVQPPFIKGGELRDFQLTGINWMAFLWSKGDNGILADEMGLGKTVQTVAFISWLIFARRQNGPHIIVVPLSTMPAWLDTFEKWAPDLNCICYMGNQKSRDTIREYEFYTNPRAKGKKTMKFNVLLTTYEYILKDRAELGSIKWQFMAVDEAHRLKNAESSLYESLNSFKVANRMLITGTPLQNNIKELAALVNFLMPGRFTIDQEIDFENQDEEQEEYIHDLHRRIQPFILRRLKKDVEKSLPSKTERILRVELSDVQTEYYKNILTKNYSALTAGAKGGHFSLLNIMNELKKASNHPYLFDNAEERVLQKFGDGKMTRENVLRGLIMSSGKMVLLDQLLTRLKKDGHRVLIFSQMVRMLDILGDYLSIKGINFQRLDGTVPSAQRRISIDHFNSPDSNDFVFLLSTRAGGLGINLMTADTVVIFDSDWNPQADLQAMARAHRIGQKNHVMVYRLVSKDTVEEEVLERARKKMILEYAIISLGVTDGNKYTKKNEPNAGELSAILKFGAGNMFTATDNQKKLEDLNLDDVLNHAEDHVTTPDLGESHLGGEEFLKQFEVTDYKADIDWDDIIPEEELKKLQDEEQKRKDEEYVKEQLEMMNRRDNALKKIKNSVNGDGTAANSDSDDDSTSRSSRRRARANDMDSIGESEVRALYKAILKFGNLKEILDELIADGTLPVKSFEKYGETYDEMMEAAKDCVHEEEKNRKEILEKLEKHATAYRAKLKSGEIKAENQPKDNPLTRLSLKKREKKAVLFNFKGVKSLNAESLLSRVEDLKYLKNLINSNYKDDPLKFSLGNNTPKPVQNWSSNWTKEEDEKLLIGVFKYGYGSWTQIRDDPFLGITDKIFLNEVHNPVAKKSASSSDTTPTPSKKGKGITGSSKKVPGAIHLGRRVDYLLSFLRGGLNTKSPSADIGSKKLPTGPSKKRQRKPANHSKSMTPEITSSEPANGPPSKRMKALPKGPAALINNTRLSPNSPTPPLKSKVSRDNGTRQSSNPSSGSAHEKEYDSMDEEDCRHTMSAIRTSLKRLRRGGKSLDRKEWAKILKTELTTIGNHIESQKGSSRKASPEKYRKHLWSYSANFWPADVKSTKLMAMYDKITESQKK
Sequence of Sialic acid-binding Ig-like lectin 9 (Homo sapiens) (Q9Y336 whole entry): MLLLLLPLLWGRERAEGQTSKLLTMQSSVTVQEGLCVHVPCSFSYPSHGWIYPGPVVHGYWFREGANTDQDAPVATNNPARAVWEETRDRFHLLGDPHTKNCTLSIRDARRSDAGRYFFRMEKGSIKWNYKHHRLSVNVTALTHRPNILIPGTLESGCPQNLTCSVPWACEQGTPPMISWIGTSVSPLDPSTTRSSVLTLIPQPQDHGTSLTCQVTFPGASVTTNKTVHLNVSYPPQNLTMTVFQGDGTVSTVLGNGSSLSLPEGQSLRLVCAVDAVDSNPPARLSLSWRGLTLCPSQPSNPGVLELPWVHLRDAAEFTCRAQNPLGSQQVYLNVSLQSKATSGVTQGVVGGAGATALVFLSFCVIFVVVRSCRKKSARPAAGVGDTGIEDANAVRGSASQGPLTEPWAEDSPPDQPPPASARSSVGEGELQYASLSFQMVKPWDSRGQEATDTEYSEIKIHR

As for `CC(C)(C)c1nnc(CN2CCCC(Cn3cncn3)C2)o1` (stereo not given), the Percent Effect in [1] is -2.1%; in experiment [2], -2.56%; in experiment [3], 0.0313%; with Trypanosoma cruzi, 4.41%; in experiment [4], 0.41%; in [5], -1.79%. Also, the Percent Effect in the experiment listed under Homo sapiens was 8%; in [6] it was 2.39%; in experiment [7] it was 1.21%; in experiment [8], -1.8%.
Consider `CC[C@H](C)Nc1nccc(-c2cnc3sc(C)c(C)n3c2=O)n1`, for which the Percent Effect in [1] is -6.51%; in [2], 0%; in [3], 0.241%; in the experiment with Trypanosoma cruzi, -3.61%; in experiment [4] it was -3.55%; in experiment [5] it was 12.6%. Moreover, the Percent Effect in the experiment listed under Homo sapiens is 15.3%; in [6], -3.68%; in experiment [7], -10.3%; in experiment [8] it was -9.65%.
For `CC(C)C(NC(=O)N1CCN(c2ccc(Cl)cc2)CC1)C(=O)NC1CC1` (stereo not given), the Percent Effect in [1] was -5.57%; in [2], 5.41%; in experiment [3], 7.5%; in the experiment on Trypanosoma cruzi it was 2.23%; in [4], -3.15%; in experiment [5], 16.4%. The Percent Effect is 21.7% in the experiment listed under Homo sapiens, 4.79% in [6], 19.5% in [7] and -1.96% in experiment [8].
As to `CN(C)CC1CN(Cc2coc(-c3cccs3)n2)CCO1` (stereo not given), the Percent Effect was -1.09% in [1]; 13.3% in experiment [2]; -3.06% in [3]; -2.41% with Trypanosoma cruzi; 2.22% in experiment [4]; 11.8% in [5]. The Percent Effect in the experiment listed under Homo sapiens is 15.3%; in experiment [6] it was -0.526%; in [7], 5.13%; in [8], -10.9%.
As for `Cc1cc(NC(=O)C(C)N2CCCN(c3nccs3)CC2)on1` (stereo not given), the Percent Effect is -5.38% in [1]; 7.69% in [2]; 6.57% in experiment [3]; 1.03% with Trypanosoma cruzi; 5.74% in [4]; 7.08% in experiment [5]. Further, the Percent Effect in the experiment listed under Homo sapiens was found to be 12.4%; in [6], 0.478%; in [7] it was 8.43%; in experiment [8], 6.1%.
Regarding `COCC1CN(Cc2ccc(OC)cc2)Cc2nn(C)cc21` (stereo not given), the Percent Effect in experiment [1] was 0.916%; in experiment [2], 22.1%; in [3] it was -1.55%; with Trypanosoma cruzi, -9.45%; in experiment [4], 12.2%; in experiment [5], 18.4%. Further, the Percent Effect in the experiment listed under Homo sapiens was 20.9%; in experiment [6], 6.84%; in [7] it was 2.56%; in [8], -2.71%.
Turning to `COCC1CC2(CCN(Cc3cnn(C)c3)CC2)CN1C(C)C` (stereo not given), the Percent Effect in experiment [1] was -5.94%; in experiment [2] it was 6.49%; in [3], -6.16%; in the experiment with Trypanosoma cruzi it was -2.82%; in experiment [4], -4.45%; in experiment [5], 11.6%. The Percent Effect in the experiment listed under Homo sapiens was 2.36%; in experiment [6], -2.63%; in experiment [7], 2.56%; in experiment [8], -4%.
Consider `Cc1cc(NC(=O)N(CC2CCOC2)C2CC2)no1` (stereo not given), for which the Percent Effect is -2.1% in experiment [1]; 13.3% in experiment [2]; 6.54% in experiment [3]; 1.21% with Trypanosoma cruzi; 2.22% in [4]; 6.7% in experiment [5]. For the same molecule, the Percent Effect is 21.8% in the experiment filed under Homo sapiens, 5.79% in [6], 12.8% in [7] and -7.01% in experiment [8].
Take `Cc1ccccc1CC(=O)N(C)C1CCCC1`: the Percent Effect is -3.46% in experiment [1]; 13.3% in experiment [2]; -5.48% in experiment [3]; -4.62% with Trypanosoma cruzi; 3.1% in experiment [4]; 16.2% in [5]. Besides, the Percent Effect was 17% in the experiment filed under Homo sapiens, 3.68% in experiment [6], 7.69% in experiment [7] and -11.3% in [8].
With `O=C(CSC1CCc2ccccc2NC1=O)NCCc1ccco1` (stereo not given), the Percent Effect in [1] is -1.93%; in experiment [2] it was 18.9%; in experiment [3], 2.64%; in the experiment with Trypanosoma cruzi, 3.98%; in experiment [4] it was 11.5%; in experiment [5], 18%. Further, the Percent Effect is 16.5% in the experiment filed under Homo sapiens, 3.72% in experiment [6], 17.1% in experiment [7] and -0.493% in experiment [8].
In the case of `Cn1ccnc1CN1CCOCC(Cc2ccccn2)C1` (stereo not given), the Percent Effect is -3.37% in experiment [1]; 6.67% in [2]; 0.649% in experiment [3]; -4.14% with Trypanosoma cruzi; 5.75% in experiment [4]; 11.3% in experiment [5]. Further, the Percent Effect is 8.81% in the experiment listed under Homo sapiens, 1.06% in experiment [6], 10% in [7] and -19.9% in experiment [8].

For the origin of these results see ChEMBL document CHEMBL3988442, “University of Dundee, Small-Polar-MMV Screening Library” (2021).
